Results taken from ChEMBL document CHEMBL3988442, “University of Dundee, Small-Polar-MMV Screening Library” (2021).
Among all 48,000 compounds or so, about 13,000 (27%) showed an effect of 50% or more. Some of the results follow.

Test system: Wolbachia pipientis
Experiment: Anti-Wolbachia Cell-Based Screen
Type: functional
Design: scale not given: in the data most compounds retested in dose-response had high values
Settings: 5 µM

SMILES | Percent Effect
Cc1ccc(-c2ncc(C(=O)N3CCCN4CCC[C@H]4C3)c(O)n2)cc1 | -8.702%
O=C(C1CC1)N1CCN(Cc2coc(-c3ccc(Cl)cc3)n2)CC1 | 3.08%
COCCC(=O)N1CC2(CCN(c3ccccc3)C2)C1 | -36.12%
Cc1c(CN2C[C@H](O)[C@@H](N3CCOCC3)C2)[nH]c2ccc(F)cc12 | 90.42%
CCOC(=O)N1CC(C)=C(C)CN1C(=O)Nc1ccc(Cl)c(Cl)c1 | 122.4%
COCC1COCCC12CCN(Cc1cccs1)CC2.O=C(O)C(F)(F)F (centres undefined) | 99.73%
COc1ccccc1CN1C[C@@H](F)[C@@H](OCc2nc3ncccc3[nH]2)C1 | -5.339%
CCc1nc(C)c([C@H]2CN(C)C[C@@H]2C(=O)NC(C)(C)c2ccccc2)[nH]1 | -16%
O=C(O)C(F)(F)F.O=C1[C@H]2CN(CC3CCOCC3)C[C@H]2CN1c1ccsc1 | -12.76%
NC(=O)c1ccc(S(=O)(=O)NCCc2ccccn2)cc1 | -9.373%
COCc1nc(C(=O)NS(=O)(=O)c2ccc(OC)c(C)c2)cs1 | -15.7%
CC(SCC(=O)NC(N)=O)c1ccccc1F (centres undefined) | -3.716%
CCc1ccc(C(=O)NC(C)c2ccc(S(C)(=O)=O)c(F)c2)o1 (centres undefined) | 2.681%
O=C1OCCN1CCSc1nnnn1CC(F)(F)F | -1.95%
FC(F)(F)Cn1nnnc1SCCN1CCCCC1 | -6.458%
CNC(=O)CC1CC2(CCN(Cc3nccs3)CC2)c2ccccc21.O=C(O)C(F)(F)F (centres undefined) | -2.085%
CC(NC(=O)NCCCN(C)S(C)(=O)=O)c1cccc(Cl)c1 (centres undefined) | -5.228%
O=C(Cc1cccc(O)c1)N1CCCC(O)(CN2CCOCC2)CC1 (centres undefined) | 193.2%
COCCN(C(=O)c1c[nH]c2ncccc12)C1CCCC1 | 6.84%
Cc1noc(C)c1CCc1nc(C2CCOC2)no1 (centres undefined) | 100.6%
CCCC(=O)N1CCCN(C(=O)Nc2ccc(C)s2)CC1 | 4.138%
COCCOCC(=O)NC(C#N)c1c(F)cccc1Cl (centres undefined) | -1.788%
Cc1nc(CN2CCN(C(=O)CCc3cccnc3)CC2)no1 | -0.7807%
CCCNC(=O)CCNC(=O)N1CCC(=Cc2ccccc2)CC1 | 1.443%
CCNc1ncc(C)c(-c2cnn(C)c2)n1 | 108.7%
CC(C)(C)NC(=O)CN1CCN(C(=O)Nc2ccc(F)cc2F)CC1 | 10.15%
Cc1ncsc1CNC(=O)N1CCN(Cc2ccccc2)CC1C (centres undefined) | -7.787%
Cn1nc(Cn2ccnc2)c2c1CN(C(=O)c1ccoc1)C2.O=C(O)C(F)(F)F | -63.76%
O=C(NCCn1ccnc1)N1CCN(Cc2cccnc2)CC1 | 109.3%
